# Activity calls are given as the source filed them. Unless noted, no rule for the calls is given here.
# Tests used:
# [1] = test system: XIP peptide (Xip251-270) binding; test: small-molecule binders of XIP peptide, primary screen, biochemical, small-molecule microarray, fluorescence 635/667 nm, 0.1 µg/mL protein (AID 1182); conditions: fluorescent protein binding, 635 nm, higher = more signal, called active from +8 up or from −8 down
# XIP peptide (Xip251-270) = test: small-molecule binders of XIP peptide, primary screen, biochemical, small-molecule microarray, fluorescence 635/667 nm, 0.5 µg/mL protein (AID 1183); conditions: small-molecule microarray binding, fluorescence 635 nm; higher = more signal
# [2] = Plasmodium falciparum growth inhibition, primary screen, strain 3D7, DAPI fluorescence, 100 nL (AID 1184);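 also: parasites grown inside human red blood cells in medium with human serum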; conditions: P. falciparum 3D7 growth, 3 d, higher = more signal
# [3] = molecular target: Homeobox protein Hox-A13 (Mus musculus) (UniProt Q62424); test: inhibitors of HoxA13-DNA binding, primary screen, biochemical, fluorescence polarization, labeled oligonucleotide (AID 1185); conditions: 15 min, higher = more signal, called active from +8 up or from −8 down
# [4] = inhibitors of hydroxyurea-induced Chk1 phosphorylation, primary screen, imaging, HeLa, phospho-Chk1 antibody, percent positive cells (AID 1186); conditions: hydroxyurea-induced phospho-Chk1 immunofluorescence imaging, higher = more signal
# [5] = inhibitors of hydroxyurea-induced Chk1 phosphorylation, primary screen, imaging, HeLa, phospho-Chk1 nuclear intensity (AID 1187); conditions: hydroxyurea-induced phospho-Chk1 immunofluorescence imaging, higher = more signal
# Chain of Homeobox protein Hox-A13 (Mus musculus) (Q62424 whole entry, looked up): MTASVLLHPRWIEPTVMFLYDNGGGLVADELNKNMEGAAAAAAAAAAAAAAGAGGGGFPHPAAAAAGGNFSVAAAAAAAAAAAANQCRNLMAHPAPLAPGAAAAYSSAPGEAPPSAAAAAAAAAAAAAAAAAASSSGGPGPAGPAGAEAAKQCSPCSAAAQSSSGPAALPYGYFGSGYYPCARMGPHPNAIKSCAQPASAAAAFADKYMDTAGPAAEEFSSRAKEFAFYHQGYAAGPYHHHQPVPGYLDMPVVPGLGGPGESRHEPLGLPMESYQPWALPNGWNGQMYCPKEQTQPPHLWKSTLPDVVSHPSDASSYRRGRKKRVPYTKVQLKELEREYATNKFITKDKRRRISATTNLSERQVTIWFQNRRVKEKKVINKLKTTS
Compound,composite z-score [1],composite z-score (XIP peptide (Xip251-270)),z-score [2],z-score [3],z-score [4],z-score [5]
C=CCC(OC(C)=O)[C@@H]1[C@@H](N(Cc2cccc3ccccc23)C(=O)Cc2ccc(F)cc2)c2cc(OCCCO)ccc2N1C(=O)Cc1ccc2ccccc2c1 (stereo partly specified),-0.741 (inactive),0.57,-1.17,-0.474 (inactive),-0.579 (inactive),-0.516 (inactive)
CC/C=C/C(=O)N(C[C@@H]1CCCO1)[C@@H]1CC(C(=O)NCCO)=C[C@H](Oc2c(I)cc(CO)cc2OC)[C@H]1O,0.969 (inactive),-0.769,-1.03,-5.37 (inactive),1 (inactive),1.11 (inactive)
O=C/C=C/c1ccc(/C=C/c2ccccc2)cc1,-0.837 (inactive),-0.443,3.9,0.0626 (inactive),0.144 (inactive),0.848 (inactive)
CCOC(=O)C[C@H]1[C@H](OC(=O)c2cc3ccccc3oc2=O)[C@@H](NC(=O)C2CCCCC2)c2cc(OCCCO)ccc2N1C(=O)c1ccc2ccccc2n1,-0.0413 (inactive),0.522,-0.292,-4.56 (inactive),0.453 (inactive),0.333 (inactive)
COCCCNC(=O)[C@@H]1c2ccccc2C(=O)N(CC23CC4CC(CC(C4)C2)C3)[C@H]1c1ccc(CO)cc1,0.428 (inactive),-0.518,-1.95,-4.65 (inactive),-0.546 (inactive),-0.786 (inactive)
O=[N+]([O-])c1ccc(C[n+]2ccc3ccc(O)cc3c2)o1,1.14 (inactive),0.676,0.87,-5.47 (inactive),-0.0465 (inactive),-0.0404 (inactive)
CCOC(=O)C[C@H]1[C@H](OC(=O)c2cc3ccccc3oc2=O)[C@@H](NC(=O)c2ccc3ccccc3c2)c2cc(OCCCO)ccc2N1C(=O)c1ccc2ccccc2n1,0.227 (inactive),-0.333,-1.6,-1.06 (inactive),-0.0364 (inactive),0.034 (inactive)
C[C@]1(C(=O)NCc2ccccc2)c2ccccc2C(=O)N(Cc2cc(C(F)(F)F)cc(C(F)(F)F)c2)[C@H]1c1ccc(CO)cc1,1.03 (inactive),-0.105,-1.61,-1.78 (inactive),-1.45 (inactive),-2.06 (inactive)
C[C@@H]1NC(=O)[C@H](Cc2ccccc2)NC(=O)[C@@]23C(=O)N[C@@H](Cc4ccccc4)C2[C@H](C)[C@@]2(C)O[C@H]2C3/C=C/C/C=C\CNC1=O (stereo partly specified),-0.138 (inactive),0,-0.5,-6.67 (inactive),0.4 (inactive),0.374 (inactive)
C=CCOC(=O)[C@@H]1[C@H]2C(=O)O[C@H](c3ccccc3)[C@H](c3ccccc3)N2[C@H](c2ccc(OCCOC(=O)[C@H]3C[C@H]4C(=O)N[C@@H](CCCCNC(C)=O)C(=O)N4[C@H]3c3ccc(O)cc3)cc2)[C@@]12C(=O)Nc1ccc(I)cc12,0.393 (inactive),0.566,-1.78,0.32 (inactive),0.293 (inactive),-0.568 (inactive)
CN1C(=O)C2C=CC(C(O)C3CC=CCC3)N(Nc3ccccc3)C2C1=O (stereo unspecified),0.769 (inactive),0.795,0.235,-3.96 (inactive),0.202 (inactive),0.25 (inactive)
C=CC[C@]1(C(N)=O)N=C(c2ccc(OCCCO)cc2)O[C@H]1c1ccccc1CN=[N+]=[N-],0.914 (inactive),-0.313,-2.04,-2.82 (inactive),-0.273 (inactive),0.168 (inactive)
CC(=O)NCCCC[C@@H]1NC(=O)[C@H]2C[C@@H](C(=O)NCCCCCCN(C)C)[C@@H](c3cccc(OCCO)c3)N2C1=O,2.96 (inactive),0.882,-0.0473,-2.84 (inactive),0.181 (inactive),0.733 (inactive)
C#CCNC(/C=C/c1ccccc1)CO (stereo unspecified),-0.447 (inactive),0.0391,-0.414,-1.21 (inactive),0.0357 (inactive),0.237 (inactive)
O=C1OCCC/C=C\[C@H]2OC34C=CCN(CCN5CCOCC5)C(=O)[C@H]3N(CCCCCO)C(=O)[C@@H]4C12 (stereo partly specified),0.853 (inactive),-0.733,1.82,-4.6 (inactive),0.564 (inactive),0.292 (inactive)
CCOC(=O)C1=C[C@@H](c2ccccc2)N(S(=O)(=O)c2ccc(C)cc2)[C@H]1c1ccc(F)cc1,0.346 (inactive),0.382,-2.17,-0.178 (inactive),0.0332 (inactive),-0.293 (inactive)
O=C1OCC=C[C@H]2OC34C=CCN(Cc5ccccc5)C(=O)[C@H]3N(CCCCCO)C(=O)[C@@H]4[C@@H]12 (stereo partly specified),0.211 (inactive),-0.85,-1.99,-3.21 (inactive),0.729 (inactive),0.0912 (inactive)
COc1ccc(CCNC(=O)[C@@]2(c3ccc([N+](=O)[O-])cc3)CC(=O)N(C(C)C)[C@@H]2c2ccc(CO)cc2)cc1,1.25 (inactive),-0.904,-0.303,-3.03 (inactive),-0.322 (inactive),-0.0259 (inactive)
CC[C@@H]1C=C(C(=O)O)[C@H](c2ccccc2)N1S(=O)(=O)c1ccc([N+](=O)[O-])cc1,-0.0477 (inactive),0.729,-1.01,-3.73 (inactive),-0.0036 (inactive),-0.3 (inactive)
CC(C)C[C@@H]1NC(=O)[C@H](CC(C)C)NC(=O)[C@@]23C(=O)N[C@@H](Cc4ccccc4)C2[C@H](C)[C@@]2(C)O[C@H]2C3/C=C/CC/C=C/CNC1=O (stereo partly specified),-0.404 (inactive),0.674,-1.52,-6.55 (inactive),-0.218 (inactive),-0.0919 (inactive)
C=CCNC(=O)[C@H]1[C@@H]2C(=O)O[C@@H](c3ccccc3)[C@@H](c3ccccc3)N2[C@@H](c2ccccc2OCCO)[C@]12C(=O)N(C(=O)OCCOC)c1ccc(C#CCNC(N)=O)cc12,0.854 (inactive),0.822,-1.87,-1.33 (inactive),-0.267 (inactive),-0.261 (inactive)
Cc1ccc(S[C@]2(C(=O)NC(C)C)CC(=O)N(Cc3cc(C(F)(F)F)cc(C(F)(F)F)c3)[C@@H]2c2ccc(CO)cc2I)cc1,0.351 (inactive),0.667,0.201,-2.81 (inactive),0.392 (inactive),0.52 (inactive)
O=C1c2ccccc2[C@](Cc2ccccc2I)(C(=O)NCc2ccccc2)[C@H](c2ccc(CO)cc2)N1Cc1ccccc1C(F)(F)F,0.696 (inactive),-1.14,-0.794,-1.29 (inactive),-0.361 (inactive),-0.331 (inactive)
CN1CCC(CCCO)=CC1C1CC1 (stereo unspecified),-0.289 (inactive),-0.5,-0.548,-1.63 (inactive),-0.734 (inactive),-0.684 (inactive)
C=CCN1C(=O)[C@@]2(Cc3ccccc3)N=C(c3ccc(OCCCO)cc3)O[C@H]2c2ccccc21,1.67 (inactive),0.79,-1.92,-0.611 (inactive),-0.0856 (inactive),-0.138 (inactive)
CN1C2C=C(c3ccc(CO)cc3)C(C3C(=O)N(C(N)=O)C(=O)C32)C1c1cccs1 (stereo unspecified),0.549 (inactive),0.92,-1.65,-5.19 (inactive),-1.21 (inactive),-1.11 (inactive)
